Screening data deposited in PubChem BioAssay by National Center for Advancing Translational Sciences (NCATS).
Compounds with a hit are over-represented: about 22% of the library has one in this group of screens.
Pf growth 48h – Primary qHTS for delayed death inhibitors of the malarial parasite plastid, 48 hour incubation; P. falciparum luciferase growth in erythrocytes, 48 h; Potency, µM (top dose mostly 28.7 µM), inactives show at the highest dose activity change, negative = inhibition, most hits filed as inhibitors; 310,000 tested, 5.9% active; AID 504832, 2011; further: potency means the concentration at half of the fitted maximal effect; on the % scale 0 is the no-effect control and ±100 the full control effect
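Luminescence readout; reporter = integrated firefly luciferase in P. falciparum. RBC culture at 2% hematocrit, 0.1% parasitemia final, 37 C/5% CO2; decreased signal taken as growth inhibition.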
Pf growth 96h – Primary qHTS for delayed death inhibitors of the malarial parasite plastid, 96 hour incubation | P. falciparum luciferase reporter growth, 96 h | Potency, µM (doses to about 28.7 µM), for inactives: top-dose activity change, negative = inhibition, hits mostly inhibitors | 320,000 tested, 6.9% active | AID 504834, 2011; further: potency means the concentration at half of the fitted maximal effect; on the % scale 0 is the no-effect control and ±100 the full control effect
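Readout is luminescence from an integrated firefly luciferase in P. falciparum. Red cells, 2% hematocrit and 0.05% parasitemia final, were cultured with compound through two parasite generations (96 hours) at 37 C, 5% CO2.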
Cycloheximide cs – Cycloheximide Counterscreen for Small Molecule Inhibitors of Shiga Toxin; cell reporter, cycloheximide protein synthesis inhibition counterscreen; max response, %; 300,000 tested, 12% active; in the data active means max response mostly above about 13%, no sharp cut-off; inactive means mostly below about 14%; further: read at 38.3 µM for the half of the compounds with a filed dose; 0% is about no effect
Shiga toxin inh – A qHTS for Small Molecule Inhibitors of Shiga Toxin. 290,000 tested, 9.2% active. inhibition, % at 38.7 µM. Vero cells, Shiga toxin protein synthesis inhibition reporter; in the data active means inhibition mostly above about 28%, no sharp cut-off; inactive means mostly below about 43%; further: 0% is about no effect
LmPK inh – qHTS Assay for Inhibitors of Leishmania Mexicana Pyruvate Kinase (LmPK) | Q27686 | purified LmPK, Kinase-Glo ATP luminescence, 1 h | Potency, µM (titrated, usually from 57.5 µM), inactives show at the top dose activity change, negative = inhibition, actives largely listed as inhibitors | 290,000 tested, 0.37% active; further: potency means the concentration at half of the fitted maximal effect; on the % scale 0 is the no-effect control and ±100 the full control effect
Target sequence (Q27686 whole entry, looked up): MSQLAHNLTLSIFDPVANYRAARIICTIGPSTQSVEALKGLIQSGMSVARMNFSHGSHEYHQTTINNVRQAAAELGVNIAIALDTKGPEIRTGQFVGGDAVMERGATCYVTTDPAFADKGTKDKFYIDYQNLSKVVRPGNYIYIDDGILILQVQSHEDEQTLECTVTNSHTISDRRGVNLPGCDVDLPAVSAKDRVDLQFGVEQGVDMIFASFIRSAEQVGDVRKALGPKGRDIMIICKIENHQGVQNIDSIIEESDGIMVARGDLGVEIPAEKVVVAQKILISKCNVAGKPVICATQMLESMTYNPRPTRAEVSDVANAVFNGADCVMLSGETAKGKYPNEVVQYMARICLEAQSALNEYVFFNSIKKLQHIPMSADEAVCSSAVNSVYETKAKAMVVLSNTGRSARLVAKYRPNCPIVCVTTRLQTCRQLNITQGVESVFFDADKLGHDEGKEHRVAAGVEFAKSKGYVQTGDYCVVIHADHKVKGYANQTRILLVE
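Screened at intermediate enzyme activity to detect both inhibitors and activators: LmPK at 0.1 nM, with a 0.5 nM enzyme column as activation reference. PEP 0.5 mM, ADP 0.1 mM; ATP detected by luminescence after 1 h.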
* marks the source's active call; other numbers are inactive results; ? = inconclusive; / = no result given; + = active, no number; [ ] = another dose, or the depositor's remark. Unless noted, the call rests on the fitted dose curve; in most records, active means well fitted inhibition curve with a large enough effect; inconclusive means small, poorly fitted or top-dose-only effect, or another doubt; inactive means no such curve, though single readings can be large or run the other way.

SMILES | Pf growth 48h | Pf growth 96h | Cycloheximide cs | Shiga toxin inh | LmPK inh
O=S(=O)(Nc1nc2cc3c(cc2nc1Cl)OCCO3)c1ccccc1 | 14.7µM* | 16.4% | -2.5 | -3.1 | 0.9%
CCOc1ccc2nc(SCC(=O)NCc3ccc(S(N)(=O)=O)cc3)[nH]c2c1 | 2.1% | -25.7% | -1.0 | -7.5 | 0.3%
COc1cccc(CNC(=O)C(NS(=O)(=O)c2ccc3c(c2)CCN3C(C)=O)C(C)C)c1 (stereo not drawn) | -9.7% | -10.5% | 23.6* | 29.4 | 1.8%
CCOc1cccc2oc(-c3ccccc3Cl)cc(=O)c12 | / | / | 59* | + | /
CC1CCN(C(=O)CCN2C(=O)/C(=C/c3cccs3)SC2=S)CC1 | -6.6% | 39.3% | -4.4 | -10.5 | 4.3%
Cc1c(SCCO)c(=O)[nH]c2cc3c(cc12)OCO3 | 15.2% | / | -1.5 | -11.6 | 7.8%
CCOc1cccc(CN2CCCC(N3CCc4cc(OC)c(OC)cc4C3)C2)c1O (stereo not drawn) | ? | ? | 3.4 | -5.0 | 6.6%
Cc1sc(/C=C2\C(=O)ON=C2c2ccccc2)cc1Br | 9.4% | -24.8% | -2.2 | -6.0 | 0.5%
Cc1c(NC(=O)c2ccc(C(=O)Nc3c(C)n(C)n(-c4ccccc4)c3=O)cc2)c(=O)n(-c2ccccc2)n1C | 32.6% | -3.0% | -1.6 | / | -0.2%
Cc1c(CCC(=O)NCCC(=O)O)c(=O)oc2c(C)c3oc4c(c3cc12)CCCC4 | -10.2% | 20.3% | 6.1 | 30.4 | 2.1%
CNC(=O)Cn1nc(-c2ccc(Cl)cc2)c2ccccc2c1=O | 8.9% | 12.1% | -3.5 | 19.2 | -3.2%
COc1cccc(NC(=O)c2ccc(NC(C)=O)cc2)c1 | / | 55.9% | 33.4* | 20.5 | -16.4%
Cc1ccc(N2C(=O)C3C4CC(=O)C(c5ccccc54)C3C2=O)cc1 (stereo not drawn) | 28.0% | 58.7% | -1.4 | -26.4 | 1.5%
CC(C)(C)c1cc2nc3c(c(=O)n2[nH]1)CN(Cc1ccccc1)C3=O | 33.2% | 3.2% | 0.3 | -7.8 | 1.0%
CCOC(=O)c1sc(N2C(=O)C(O)=C(C(=O)c3ccc(C)o3)C2c2cccc([N+](=O)[O-])c2)nc1C (stereo not drawn) | 30.6% | 14.7µM* | 1.9 | -6.6 | 1.7%
CC(C)(C)c1ccc(C(=O)NC2CCS(=O)(=O)C2)cc1 (stereo not drawn) | 40.9% | -0.8% | 10.2 | 23.9 | 0.1%
O=C1/C(=C/c2ccccc2F)SC(=S)N1CCC(=O)N1CCCCC1CCO (stereo not drawn) | ? | ? | 30.5* | 12.2 | 5.7%
C=CCn1c2ccccc2c(=O)c2cc(C#Cc3ccsc3)ccc21 | 0.0465µM* | 0.329µM* | 10.0 | 17.5 | -1.1%
CCOC(=O)c1cc(CC)sc1NC(=O)c1ccc([N+](=O)[O-])c(N2CCOCC2)c1 | 26.5% | ? | -1.8 | -14.1 | -0.9%
CN(C)CCCn1c2c(c(SCC(=O)Nc3ccc4c(c3)OCCO4)nc1=O)CCC2 | -7.6% | 2.0% | / | / | /
COc1ccc([C@H]2CC(=O)C=C(c3ccc(C)c4ccccc34)C2)cc1 | ? | 1.17µM* | / | / | /
COc1ccccc1NC(=O)Cn1c([N+](=O)[O-])cnc1C | 6.9% | ? | -1.8 | -4.4 | 0.3%
Cc1ccc2nc3sc(C(=O)N4CCOCC4)c(N)c3cc2c1 | 177.4% | -28.4% | 30.3* | 54.3* | -27.6%
CCOC(=O)c1c(CC(C)C)csc1NC(=O)COC(=O)c1ccc(O)cc1 | ? | 9.28µM* | / | / | /
COc1cccc(-c2nc(-c3ccc(NC(=O)c4ccncc4)cc3)no2)c1 | / | ? | -1.4 | 51.3 | -5.0%
SMILES | Pf growth 48h | Pf growth 96h | Cycloheximide cs | Shiga toxin inh | LmPK inh
CC(C)[C@@H](C(=O)NC1CCCC1)N1C(=O)N2CCc3c([nH]c4ccccc34)[C@@]2(C)C1=O | -46.3% | ? | -1.7 | -5.9 | -5.4%
CCCOc1ccc(/C(O)=C2/C(=O)C(=O)N(CCOC)C2c2cccnc2)cc1 (stereo not drawn) | 1.04µM* | ? | 6.9 | -9.6 | 3.6%
Cc1n[nH]c(=O)n1-c1ccc(OCc2ccccc2)cc1 | 283.5% | -74.8% | 53.4* | 91.9* | -5.3%
COc1cc(Cn2c(-c3ccc(O)c(OC)c3)nc3ccccc32)ccc1O | 2.94µM* | 13.1µM* | -3.9 | -1.7 | 0.8%
O=C(NCc1nc2ccccc2[nH]1)c1cccc(S(=O)(=O)N2CCCCC2)c1 | -15.9% | 11.8% | -2.4 | -10.6 | 1.8%
Cc1ccc(-c2cn3cccnc3n2)cc1NC(=O)c1cccs1 | 19.3% | -3.7% | 16.4 | 11.0 | -1.4%
O=C1c2cccc3c(Nc4ccccc4Cl)c([N+](=O)[O-])cc(c23)C(=O)N1CCO | ? | 1.04µM* | 3.3 | 11.2 | 0.5%
COC(=O)c1sccc1NC(=O)Nc1ccc(C)cc1C | 0.0% | -22.5% | 25.5 | -1.2 | 1.8%
CCc1ccc(-c2nnn(CCC(=O)OC)n2)cc1 | 43.4% | 4.65µM* | 19.4* | 48.4 | -7.4%
CCN1CCN(C(=O)c2ccc(CN(c3ccccc3)S(=O)(=O)c3ccccc3)cc2)CC1 | ? | 9.2% | -5.1 | -19.7 | 1.3%
CCOc1ccc2c(c1)C(C)=CC(C)(C)N2S(=O)(=O)c1ccc(NC(C)=O)cc1 | 6.57µM* | 45.5% | -3.9 | -24.2 | -0.5%
CCOC(=O)Nc1ccc(S(=O)(=O)Nc2nccc(C)n2)cc1 | -12.7% | 13.5% | 0.6 | 6.5 | 1.9%
O=C(Nc1ccc2c(c1)OCO2)c1c(F)cccc1F | 169.0% | / | 33.4* | 74.8* | -21.2%
CCn1c(COc2cccc(C)c2)nc2ccccc21 | ? | ? | 20.7* | 14.5 | -1.0%
COc1cccc(C(=O)NC(=S)Nc2ccc(N(C)C)cc2)c1 | 142.8% | -18.5% | 33.6* | 101.7* | -4.3%
COc1cccc(CNC(=O)c2ccc3c(c2)N(Cc2ccc(F)cc2Cl)C(=O)c2ccccc2S3)c1 | / | / | -7.2 | -2.3 | /
COc1ccc(NC(=O)CN2C(=O)NC(C)(c3ccc(C)cc3)C2=O)c([N+](=O)[O-])c1 (stereo not drawn) | 13.5% | 24.4% | -2.4 | -3.5 | -7.0%
COC(=O)C1(CCSC)NC(c2ccco2)C2C(=O)N(C)C(=O)C21 (stereo not drawn) | 15.6% | / | 0.1 | -0.9 | 0.1%
CCc1ccc(N(C2C=CS(=O)(=O)C2)S(=O)(=O)c2ccccc2)cc1 (stereo not drawn) | ? | 0.1% | -0.9 | 12.6 | 1.1%
Cn1c(N)c(C(=O)COC(=O)C2(c3ccc(F)cc3)CCCC2)c(=O)n(C)c1=O | 4.15µM* | 2.33µM* | -1.4 | -10.8 | 3.7%
COc1ccc(S(=O)(=O)NCC(=O)N(CC(=O)NCC2CCCO2)Cc2ccccc2)cc1 (stereo not drawn) | ? | 22.9% | -5.3 | -4.0 | 8.5%
Oc1ccc2c(c1)oc1cc(O)ccc12 | 59.9% | -24.5% | 45.5* | 63.3* | 2.3%
CCCCCOc1ccc(NC2=CC(=O)CCC2)cc1 | 13.1µM* | ? | 4.4 | 42.0 | -1.8%
Cn1c(SCc2ccc(F)cc2)nnc1-c1ccccn1 | 58.9% | 205.4% | 39.3* | 115.6* | 0.9%
CCN1CCC[C@@H](OC(=O)C(c2ccccc2)c2ccccc2)C1 | -16.5%[12.8 µM] | -7.1%[12.8 µM] | / | / | /
CC(Sc1nc2ccccc2n1C)C(=O)NC(c1ccccc1)c1ccccc1 (stereo not drawn) | 9.28µM* | 5.86µM* | 4.0 | -3.9 | 4.2%
N#Cc1ccccc1NC(=O)CSc1nnc(-c2ccncc2)o1 | 21.0%[5.75 µM] | -3.2% | -1.2 | 13.9 | 0.2%
CCOC(=O)N1CCC(Nc2c(-c3ccc(C)c(C)c3)c(=O)c2=O)CC1 | -6.7% | 0.522µM* | 6.2 | -9.0 | 0.4%
